LDHA inh: qHTS assay for inhibitors of human lactate dehydrogenase. 480,000 tested, 0.15% active. purified LDHA, NADH/diaphorase-resazurin fluorescence; active compounds read low. AID 1347041, 2019. L-lactate dehydrogenase A chain (Homo sapiens), P00338. activity change, % (values are at about 110 or 230 µM); in the data active = activity change below about -30%; inconclusive = mostly about -25% to -30%;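 note: plate controls were DMSO wells for no effect and wells without enzyme for full effect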
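Enzyme activity of human lactate dehydrogenase 5 (2 nM; 0.06 mM NADH, 0.2 mM pyruvate, 5 min, RT) is measured via a resazurin/diaphorase fluorescence readout of residual NADH.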
DT40 TDP1 no CPT: qHTS for Inhibitors of human tyrosyl-DNA phosphodiesterase 1 (TDP1): qHTS in cells in absence of CPT; DT40 Tdp1-/- hTDP1 cells, no CPT, ATP luminescence, 48 h; Potency, µM (top dose mostly 46.2 µM), for inactives: top-dose activity change, negative = growth inhibition, usual class: inhibitors; 420,000 tested, 15% active; AID 686978, 2013; note: potency is the fitted concentration of half-maximal effect; nearly all actives have a fitted effect of over 55% in size
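Chicken DT40 Tdp1-/- cells complemented with human TDP1, screened without camptothecin (DMSO vehicle only), 400 cells/well. Compounds pin-transferred, cells incubated at 37 °C for at least 48 hr. Growth read as ATP-dependent luminescence (CellTiter-Glo, 30 min at RT).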
IL1B secr inh: qHTS for Inhibitors of Inflammasome Signaling: IL-1-beta AlphaLISA Primary Screen. 360,000 tested, 4.7% active. AID 743279, 2014. activity change, % at 57.5 µM. THP-1 LPS/ATP IL-1B secretion, AlphaLISA, 16 h; active compounds read low; in the data active = activity change below about -50%; inconclusive = mostly about -30% to -49%
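THP-1 cells pretreated 1 hr with compounds (up to 57.5 uM final), then stimulated with LPS (250 ng/mL final) plus ATP (1.25 mM final); secreted IL-1B measured by AlphaLISA after 16 hr, decreased signal indicating inhibition.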
RORg inh: qHTS for inhibitors of ROR gamma transcriptional activity; Nuclear receptor ROR-gamma (Mus musculus), P51450; Drosophila S2 Gal4-RORgamma UAS-luciferase reporter, 20 h; Potency, µM (doses to about 53.6 µM), for the others: at the highest dose activity change, negative = inhibition, usual class: inhibitors; 310,000 tested, 5.4% active; note: potency is the fitted concentration of half-maximal effect; nearly all actives have a fitted effect of over 60% in size
Target sequence (P51450 whole entry, looked up, the tested form may be a part): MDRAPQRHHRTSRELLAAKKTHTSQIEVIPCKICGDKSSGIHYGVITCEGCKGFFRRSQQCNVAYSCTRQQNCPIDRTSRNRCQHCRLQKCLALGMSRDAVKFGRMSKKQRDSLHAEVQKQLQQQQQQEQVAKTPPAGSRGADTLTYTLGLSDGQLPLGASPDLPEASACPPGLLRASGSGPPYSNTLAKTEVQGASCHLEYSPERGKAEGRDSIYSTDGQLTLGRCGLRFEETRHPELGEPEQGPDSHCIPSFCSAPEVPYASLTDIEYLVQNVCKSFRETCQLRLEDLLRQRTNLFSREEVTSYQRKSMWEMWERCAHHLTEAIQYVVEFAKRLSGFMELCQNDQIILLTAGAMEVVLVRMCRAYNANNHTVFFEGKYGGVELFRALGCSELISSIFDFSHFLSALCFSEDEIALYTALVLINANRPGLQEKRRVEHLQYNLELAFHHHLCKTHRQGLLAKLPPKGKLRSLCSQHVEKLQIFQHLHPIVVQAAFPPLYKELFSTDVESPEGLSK
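Read-out: Photinus luciferase luminescence; inhibitors lower reporter signal. Insect Schneider cells with Gal4-ROR gamma fusion under metallothionein promoter, UAS reporter; 700 uM final copper sulfate induction, 20 hr, ambient temperature.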
VP16 counter: VP16 counterscreen qHTS for inhibitors of ROR gamma transcriptional activity | Drosophila S2 Gal4-VP16 UAS-luciferase, luminescence, 20 h | 310,000 tested, 3.5% active | Potency, µM (highest dose often 53.6 µM), for inactives: at the top dose activity, negative = inhibition, actives largely listed as inhibitors;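 note: Gal4-VP16 expression switched on by copper sulfate through the metallothionein promoter; potency is the fitted concentration of half-maximal effect; nearly all actives have a fitted effect of over 50% in size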
DT40 TDP1 CPT: qHTS for Inhibitors of human tyrosyl-DNA phosphodiesterase 1 (TDP1): qHTS in cells in presence of CPT; chicken DT40 Tdp1-/-;hTDP1 cells + 20 nM CPT, ATP luminescence, 48 h; Potency, µM (series often up to 46.2 µM), for the others: top-dose activity change, negative = growth inhibition, hits mostly inhibitors; 420,000 tested, 12% active; note: potency is the fitted concentration of half-maximal effect; nearly all actives have a fitted effect of over 55% in size
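Cell growth measured by CellTiter-Glo luminescence after a minimum 48 h, 37 C compound exposure with 20 nM CPT in Tdp1-knockout DT40 cells stably expressing hTDP1, seeded 400/well; qHTS titration format.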
Active calls of the source: *; u = inconclusive; x = not tested or not shown; ! = repeats disagree; [ ] = remark or other dose. Shown are actives, neighbours in structure and some others; about 18% of the full set was active somewhere. Unless noted, calls come from the whole dose curve; as a rule, active = well fitted curve in the direction sought with a large enough effect; inconclusive = small, poorly fitted or top-dose-only effect, or another doubt; inactive = no such curve, though single readings can be large; an effect the other way counts as inactive or inconclusive. Unless noted, % is set by controls: 0 for no effect and ±100 for the full control effect.

SMILES | LDHA inh | DT40 TDP1 no CPT | IL1B secr inh | RORg inh | VP16 counter | DT40 TDP1 CPT
S=c1[nH]nc(-c2ccc3ccccc3n2)n1-c1ccc2c(c1)OCCO2 | -11.6 | u | 31.9 | -4.4% | u | -6.2%
C[C@@H]1CN([C@@H](C)CO)C(=O)c2c(c3ccccc3n2C)-c2ccccc2CO[C@H]1CN(C)C(=O)[C@H](C)c1ccccc1 | 0.3 | 18.4µM* | -13.8 | x | x | 16.4µM*
C[C@@H]1CO1 | x | x | x | 2.1% | -13.5% | x
Cc1ccc(Cl)c2sc(NC(=O)c3ccc(S(=O)(=O)N4CCCC4)cc3)nc12 | -7.0 | u | x | x | x | u
CC(C)[C@@]1(NC(=O)[C@@H]2C=C3c4cccc5[nH]cc(c45)C[C@H]3N(C)C2)O[C@@]2(O)[C@@H]3CCCN3C(=O)[C@H](Cc3ccccc3)N2C1=O | x | x | x | 28.1% | -6.8% | x
CCCCn1c(=O)c(C(=O)Nc2ccccc2C)c(O)c2ccccc21 | -5.0 | 9.2µM* | 29.9 | u | -24.3% | 8.2µM*
COc1ccc2nc(N3CCN(C(=O)CS(=O)(=O)c4ccc(C)cc4)CC3)sc2c1 | -7.3 | 13µM* | x | x | x | 11.6µM*
O=P(Nc1ccccc1)(Nc1ccccc1)Oc1ccc(Cl)cc1 | 1.7 | -17.2% | 22.5 | 24.6% | -6.8% | -37.4%
NCC(c1ccc(Cl)cc1)N1CCCC1 (stereo unspecified) | -4.0 | x | x | x | x | x
O=C(Nc1ccc(C(=O)O)cc1)Oc1ccc(N(CCCl)CCCl)cc1 | 1.2 | 0.731µM* | 1.4 | x | x | 0.411µM*
COc1ccccc1OP(=O)(Nc1cccnc1)Oc1ccccc1OC | -2.2 | 11.6µM* | 2.5 | u | -5.4% | u
CC[C@@]1(O)C(=O)OCc2c1cc1n(c2=O)Cc2cc3c(O)cccc3nc2-1 | x | x | x | 0.355µM* | u | x
Cc1cc(C)c(Cn2c(C(=O)O)c(C=O)c3ccccc32)c(C)c1 | -5.4 | 6.3% | 39.9 | u | -5.5% | 7.1%
O=C1C[C@@H]2OCC=C3CN4CC[C@]56c7ccccc7N1[C@H]5[C@H]2[C@H]3C[C@H]46 | x | -18.2% | x | x | x | x
COC(=O)C1=C(c2ccc(F)cc2OCc2ccccc2)C[C@@H]2CC[C@H]1N2C | -7.7 | 16.4µM* | -18.3 | x | x | 23.1µM*
CCOc1cc2c(cc1OCC)-n1cccc1C(c1cc(OC)ccc1F)NC2 (stereo unspecified) | 2.1 | 16.4µM* | -1.6 | 8.7% | -1.8% | 18.4µM*
CCCCNC(=O)CN1CC=C(c2ccc(O)cc2)CC1 | 17.6 | x | x | x | x | x
Cc1ccc2[nH]cc(CCN)c2c1 | 8.7 | x | x | x | x | x
CC(C)OCCCNC(=O)c1c(N)n(CC2CCCO2)c2nc3ccccc3nc12 (stereo unspecified) | 24.1 | -29.2% | -63.9* | 13.0% | -8.4% | u
CCC1CN2CCc3cc(OC)c(OC)cc3C2CC1CC1NCCc2cc(OC)c(OC)cc21 (stereo unspecified) | x | 0.146µM* | x | 6.31µM* | 7.08µM* | 0.206µM*
c1ccc2c(c1)CCNC2 | x | x | x | -10.1% | -6.8% | x
c1ccc(CCNCC2CCCCC2)cc1 | -3.1 | x | x | x | x | x
C=CCn1c(O)c(C(C)=Nc2ccc(N(CC)CC)cc2)c(=O)[nH]c1=O | 7.1 | 9.2µM* | 39.3 | -3.3% | -2.9% | 20.6µM*
COc1ccc(CNCCc2ccc3c(c2)OCO3)cc1Br | -14.9 | 20.6µM* | 0.0 | -8.1% | -5.0% | u
COc1cc(C(=O)N2C[C@H]3C[C@@H](C2)c2cccc(=O)n2C3)cc(OC)c1OC | -5.4 | 10.1% | -5.9 | -2.1% | -7.4% | 10.3%
SMILES | LDHA inh | DT40 TDP1 no CPT | IL1B secr inh | RORg inh | VP16 counter | DT40 TDP1 CPT
CC(C)(C)OC(=O)N1CCCC(C(=O)Nc2cccc(C(=O)NCCc3ccccc3)c2)C1 (stereo unspecified) | -0.5 | 20.6µM* | 9.7 | x | x | 14.6µM*
CCCOP(=O)(OCCC)c1nc(-c2ccccc2)oc1NCc1ccccc1 | 4.7 | u | -115.5* | u | -11.7% | 23.1µM*
Cn1cccc1/C=C1\C(=O)NC(=O)N(Cc2ccccc2Cl)C1=O | -17.0 | 4.61µM* | 26.9 | -21.4% | 24.6% | 5.8µM*
Cc1ccc2[nH]c(C)c(CCN)c2c1 | 15.7 | x | x | x | x | x
O=C(COc1ccccc1/C=C1/NC(=O)NC1=O)Nc1ccccc1 | -0.8 | u | 25.2 | 19.7% | -10.1% | 20.6µM*
Nc1cccc2c(N)cccc12 | 25.1 | 24.3µM* | x | -16.8% | 5.9% | 21.7µM*
Cc1ccc(NC(=O)C2CCCN2S(=O)(=O)c2ccc3c(c2)CCCC(=O)N3)cc1Cl (stereo unspecified) | 1.1 | u | x | x | x | 16.4µM*
CCC1CCCCN1C(=O)CCl (stereo unspecified) | 3.3 | x | x | x | x | x
CCc1ccc2c(c1)Sc1ccccc1CC2N1CCN(C)CC1 (stereo unspecified) | 1.5 | 18.4µM* | -65.0* | x | x | u
N=C(N)c1cc([N+](=O)[O-])cc([N+](=O)[O-])c1 | 13.9 | x | x | x | x | x
COc1ccc2c(c1)c(C(C)=O)c(C)n2Cc1ccccc1 | 0.2 | x | x | x | x | x
O=C1/C(=C\c2ccccc2)C[C@@]2(O)[C@H]3Cc4ccc(O)c5c4[C@@]2(CCN3CC2CC2)[C@@H]1O5 | x | 2.66µM* | x | 11.2µM* | 12.6µM* | 2.37µM*
COCCOc1cc2c(cc1C=O)OCO2 | 4.3 | x | x | x | x | x
CCC(=NCc1cc(OC)cc(OC)c1)c1c(O)n(C)c(=O)n(C)c1=O | -3.2 | 8.91µM* | 2.5 | -13.8% | u | 10µM*
CC(=O)NCC1=C(c2cccc3ccccc23)C[C@@H]2CC[C@H]1N2Cc1ccco1 | -8.4 | u | -11.2 | x | x | u
